Screens (PubChem)
A selection: hits, their analogues and other compounds. The true share with any hit is near 2.2%.
Ba/F3 V617F tox = reduce viability of Ba/F3 cells dependent on JAK2V617F. inhibition, % at 5.6 µM. 220,000 compounds, 1.1% hits. AID 1446. Ba/F3 EpoR-JAK2V617F viability, ATP luminescence;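 active = inhibition above the campaign mean plus 3 SD over all tested compounds, cut at about 24% in these data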;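 note: cytokine-independent growth of Ba/F3 cells driven by EpoR plus mutant JAK2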
APP 5UTR inh = APP translation inhibition. inhibition, % at 2 µM. AID 1285. 190,000 compounds, 0.82% hits. SH-SY5Y APP 5'UTR-luciferase reporter, luminescence;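 active = inhibition above a set limit, derived from the sample mean plus 3 SD, cut at about 45% in these data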
IEC-6 cytotox = counter-screen for KLF5 inhibitors: cytotoxicity in IEC-6 cells | IEC-6 cytotoxicity, luminescence viability | inhibition, % at 5 µM | 290,000 compounds, 0.78% hits | AID 1825; in the data active = inhibition above about 22%
aSyn 5UTR inh = 5' untranslated region of α-synuclein, MLPCN primary screen. alpha-synuclein 5'UTR reporter, inhibitor activity. inhibition, % (tested at 7.5 µM). 300,000 compounds, 0.82% hits; in the data active = inhibition above about 60%;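 note: H4 neuroglioblastoma cells stably carrying SNCA 5'UTR luciferase fusion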
BaF3 tox = reduces parental Ba/F3 cell viability, JAK2V617F counter-screen | inhibition, % at 5.6 µM | 220,000 compounds, 1.1% hits | CellTiter-Glo ATP luminescence;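 active = inhibition above a per-campaign cutoff, the mean inhibition of all tested compounds plus 3 SD, cut at about 27% in these data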
KLF5 inhibitor = kruppel-like factor 5 inhibition | AID 1700 | 290,000 compounds, 0.23% hits | inhibition, % at 5 µM | DLD-1 KLF5 promoter-luciferase reporter, luminescence;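 active = inhibition above a per-plate limit of that plate's mean compound inhibition plus 3 SD, cut at about 60% in these data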;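 note: higher means less KLF5 promoter-driven luciferase light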
Numbers stand for hits; n = inactive; x = no result shown.

SMILES	Ba/F3 V617F tox	APP 5UTR inh	IEC-6 cytotox	aSyn 5UTR inh	BaF3 tox	KLF5 inhibitor
O=C(NCCCC(=O)N1CCCCC1)c1ccc(Cl)cc1	x	x	n	n	x	n
CC(C)(C)C(=O)Cn1ncc(Cl)c(Cl)c1=O	n	50	n	n	n	n
Nn1c(=O)[nH]c2ccccc2c1=O	n	n	n	n	38	n
O=C(Nc1ccc(OC(=O)c2ccco2)cc1)c1ccco1	n	n	n	n	n	n
CCCn1c(CN2CCN(C(=O)OCC)CC2)nc2cc([N+](=O)[O-])ccc21	x	x	n	n	x	n
Cc1cc(C)c(S(=O)(=O)N2CCCOC2CNC(=O)C(=O)NCc2ccco2)c(C)c1 (stereo not drawn)	n	n	n	n	n	n
c1ccc(-c2cn(-c3ccccc3)c3[n+]2CCCS3)cc1	68	x	n	n	63	n
CN(C)S(=O)(=O)c1ccc(C(=O)Nc2nnc(-c3cccs3)o2)cc1	n	n	n	n	n	n
Cc1ccc(-n2nc3c(=O)n(CCCC(=O)NCc4ccc(Cl)cc4)nc(C)c3c2C)cc1	x	x	n	62.2	x	n
CC1=CC(C)(C)[N+](C)(C)c2ccc(C)cc21	29	n	n	n	42	n
O=C(NCc1ccccc1)C(=O)Nc1cccc(C(=O)O)c1	n	x	n	74.1	n	n
CC(=O)OCc1nc2sc(C)c(C)c2c(=O)[nH]1	n	59.0	n	n	n	n
Cc1cc(C)c2cc(C=O)c(Cl)nc2c1	n	93	n	n	n	n
CCCCn1c2c(c(=N)c3ccccc31)CCC2	71	x	n	n	61	n
Cc1ccc(C2(O)CN(c3ccccc3)C3=[N+]2CCS3)cc1 (stereo not drawn)	n	n	n	n	n	n
O=[N+]([O-])/C=C/c1cn(Cc2ccc(F)cc2)c2ccccc12	n	n	n	63	n	n
S=C(Nc1ccccc1)N(Cc1ccccc1)Cc1ccncc1	n	n	n	n	n	n
CC(C)(C)C(=O)Cn1ncc(N2CCCC2)c(Br)c1=O	n	n	n	n	n	n
Cc1ccc(NC(=O)c2cc(N3C(=O)C=CC3=O)ccc2Cl)cc1C	n	45.3	n	n	n	n
CCOCc1nnc(NC(=O)c2ccc(OC)cc2)s1	n	47	n	n	n	n
FC(F)Oc1ccc(-c2c[n+]3c(n2-c2ccccc2)CCCCC3)cc1	64	x	n	n	60	n
CC12CCC(C(=O)N3CCN(Cc4ccccc4)CC3)(OC1=O)C2(C)C (stereo not drawn)	n	n	n	n	n	n
COC(=O)c1cccc(Cn2c(Cl)c(/C=N/Nc3ccccc3C)sc2=O)c1	n	46	n	n	n	n
COCCn1c(C)cc(C2=NNC(=NC3CC3)SC2)c1C	n	88	n	112	n	79
Cc1cc(NC(=O)Cc2ccccc2)c2ccccc2n1	39	n	n	n	73	n
SMILES	Ba/F3 V617F tox	APP 5UTR inh	IEC-6 cytotox	aSyn 5UTR inh	BaF3 tox	KLF5 inhibitor
CCN(CC)CCNc1cc(C)nc2c1C(=O)C(=O)C=C2N1CCCCC1	n	67	n	81	n	n
CC(C)(C)Nc1nc(N2CCCC2)nc(N2CCCC2)n1	n	n	n	68	n	n
Cc1ccc(S(=O)(=O)N2c3ccccc3CC2C)cc1 (stereo not drawn)	n	n	n	n	n	n
CCCN(/C=N/c1sc2c(c1C#N)CCCCC2)CCC	n	n	n	n	n	n
C=CCOc1ccc(C2N3CC4(C)CN2CC(CCC)(C3)C4=O)cc1 (stereo not drawn)	n	n	n	x	n	n
C=CCOc1nc(-c2ccccc2Cl)nc2ccccc12	n	x	n	72	n	n
O=C(O)c1cc(S(=O)(=O)NC23CC4CC(CC(C4)C2)C3)ccc1Cl	x	x	n	n	x	n
Clc1ccc(C[n+]2cc(-c3ccccc3)n3c2CCC3)cc1Cl	85.3	n	n	n	71.2	n
O=C(COC(=O)c1ccco1)Nc1nnc(-c2ccccc2)o1	x	x	x	n	x	x
N#C/C(=C\c1cn(Cc2cccc(F)c2)c2ccccc12)C(=O)NCc1ccco1	n	n	n	65	n	n
COP1(=O)C=C[C@H](N(Cc2ccccc2)S(=O)(=O)c2ccccc2[N+](=O)[O-])[C@@H](C)O1 (stereo partly drawn)	x	x	x	n	x	x
Cc1ccc(NC(=O)c2cc(N3C(=O)C=CC3=O)ccc2N2CCOCC2)cc1	n	77.0	n	n	n	n
Cc1ccc2ncnc(Nc3ccccc3)c2c1	n	n	n	n	n	n
CN1/C(=C\C(=O)C[n+]2cccc(C(N)=O)c2)C(C)(C)c2ccccc21	n	n	n	n	n	n
O=C(Nc1cccc(-c2nc3ccccc3o2)c1)c1ccc(N2C(=O)C3C4C=CC(C4)C3C2=O)cc1 (stereo not drawn)	n	n	n	88.3	n	n
CCN(CC)C(=O)c1[nH]cnc1C(=O)N[C@@H](Cc1ccccc1)C(=O)OC(C)(C)C	x	x	n	n	x	n
Cc1ccnc(SCc2cc(=O)c(OC(=O)c3ccc(Cl)c([N+](=O)[O-])c3)co2)n1	n	n	n	n	n	n
CC(=O)Oc1ccc(/C=N/NC(=O)CCSc2ccccc2)cc1	n	n	n	n	n	n
COC(=O)c1cc(C(=O)N2CCN(c3ncccn3)CC2)cc([N+](=O)[O-])c1	x	x	n	n	x	n
O=C(C[n+]1ccccc1)c1ccc(-c2ccccc2)cc1	n	n	n	n	n	n
CCC(=O)N1CCc2cc(S(=O)(=O)NCCCN3CCN(Cc4ccccc4)CC3)ccc21	n	n	n	n	n	n
Cc1ccc(Nc2cnn(C34CC5CC(CC(CC(=O)O)(C5)C3)C4)c(=O)c2Cl)cc1	n	n	n	n	n	n
CC(C)Cc1cc(-c2ccco2)c(C#N)c(N)n1	n	n	n	70	n	n
O=C(COc1ccc(Oc2ccccc2)cc1)NCc1cn2ccccc2n1	31	n	37	62	27	n
COc1ccccc1NC(=O)/C(C#N)=C/c1cccn1C	x	x	x	n	x	x
SMILES	Ba/F3 V617F tox	APP 5UTR inh	IEC-6 cytotox	aSyn 5UTR inh	BaF3 tox	KLF5 inhibitor
Cn1ccnc1/C(=N\NC(=O)c1ccccc1)c1cccc([N+](=O)[O-])c1	n	n	n	n	n	n
COc1ccc2c(c1)NC(C)(C)C=C2C	n	n	n	n	n	n
COc1cc2c(cc1O)CC[n+]1cc3c(OC)c(OC)ccc3cc1-2	n	n	n	n	45	n
Cc1ccc(C)c(OCCC(=O)NCCc2ccc(S(N)(=O)=O)cc2)c1	x	x	n	n	x	n
Cc1ccc2c(C)c(C(=O)NCc3ccc(S(N)(=O)=O)cc3)oc2c1	n	n	n	n	n	n
CCOC(=O)c1ccc(NC(=O)c2cccc(S(=O)(=O)N3c4ccccc4CC3C)c2)s1 (stereo not drawn)	n	n	n	83.1	n	n
COc1ccc(NC(=O)C(=O)NNC(=O)c2cccs2)cc1	n	64	n	n	n	n
Cn1c(-c2ccccn2)[n+](C)c2ccccc21	n	n	n	n	n	n
Cc1cn(C(=O)C(C)N2C(=O)c3ccccc3C2=O)c(C)n1 (stereo not drawn)	n	n	n	n	n	n
COc1cc(NC(=O)Cn2ncc(Cl)c(Cl)c2=O)c(C)cc1[N+](=O)[O-]	74.3	95.1	n	121.4	73.0	n
Cc1ccc(/C=C2\SC(=S)N(CCCC(=O)Nc3ccc(O)cc3)C2=O)cc1	n	x	n	104	n	n
CCc1c(C)nc2ncnn2c1NCCc1ccc(Cl)cc1	n	n	n	n	39	n
